The list is not random: actives were taken first. Their share in the collection is about 1.6%.
KCNQ2 inh = KCNQ2 (rat) channel inhibition. CHO-K1 KCNQ2, FluxOR thallium flux, 20 min; stronger effect = lower value. B-score at 10 µM. hit rate 1.1% among 310,000. AID 2156;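 active = fluorescence ratio B-score at most minus 3 library SDs, with starting brightness B-score within 2 library SDs, cut at about -5.5 in these data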
KCNQ2 pot = potentiators of rat KCNQ2 potassium channel | O88943 | B-score at 10 µM | hit rate 0.54% among 310,000 | CHO-K1 KCNQ2, FluxOR thallium flux fluorescence; stronger effect = higher value;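 active = fluorescence ratio B-score at least 3 SD of library B-scores, with initial fluorescence B-score within 3 of them, cut at about 5.3 in these data; same plate scores as AID 2156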;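 note: B-score of peak minus minimum over baseline fluorescence ratio after K+ and Tl+ stimulus; positive B-score means potentiation of KCNQ2 with more thallium influx and brighter signal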
Of the large screens only hits and unclear results are named; the others gave an inactive call.

CC1CCCCN1CC(=O)Nc1ccccc1Sc1ccccc1 (centres undefined)	none (no result: KCNQ2 pot)
O=C(c1ccccc1NS(=O)(=O)c1ccccc1[N+](=O)[O-])N1CCCC1	none
COc1ccccc1N1CCN(C(=O)CSc2ccccc2)CC1	none (no result: KCNQ2 pot)
CN(Cc1ccccc1)C(=O)C1CCCN1S(=O)(=O)c1ccc2c(c1)n(C)c(=O)c(=O)n2C (centres undefined)	none (no result: KCNQ2 pot)
O=C1CC(c2ccccc2)=Nc2ccccc2N1Cc1ccccc1	KCNQ2 inh -6.15
COC(=O)c1cc(NC(=O)c2cccc(C(F)(F)F)c2)c(=O)oc1C/C=N/OCc1cccc(Cl)c1Cl	KCNQ2 inh -7.7
COc1ccc(N(C)S(=O)(=O)c2cccc(C(=O)OC(C(=O)Nc3cc(C)cc(C)c3)c3ccccc3)c2)cc1 (centres undefined)	KCNQ2 inh -5.7
O=C(Nc1ccc(Br)cc1)/C(=C/c1cccc([N+](=O)[O-])c1)NC(=O)C1CCCCC1	KCNQ2 inh -7.65
COc1cc(C(C)=O)ccc1OCC(O)Cn1nc(C)c(C(C)=O)c1C (centres undefined)	none
Cc1cccc(Cn2c(C)nc3c(N)c(C)c(C)cc32)c1	none
O=C(NN1C(=O)/C(=C/c2cccc(O)c2)SC1=S)c1ccccc1O	KCNQ2 inh -8.3
COc1ccc(OC)c(S(=O)(=O)N2CCC(NC(=O)c3ccccc3)CC2)c1	none
Cc1nc2ccc([N+](=O)[O-])cc2[nH]1	none
Cc1ccccc1CN(CC(=O)Nc1cccc([N+](=O)[O-])c1)S(=O)(=O)c1ccc(Cl)cc1	KCNQ2 inh -6.6
CCC1=NN(C(=O)COc2ccccc2)C(O)(c2ccc(Br)cc2)C1 (centres undefined)	KCNQ2 inh -6
O=C(N/C(=C/c1cccc([N+](=O)[O-])c1)C(=O)N1CCCCC1)c1ccco1	none (no result: KCNQ2 pot)
O=C(Nc1ccccc1N1CCOCC1)C1(c2ccc(Cl)cc2)CCC1	KCNQ2 inh -6.5
Fc1ccc(COc2ccc(Br)cc2CNCc2ccncc2)cc1	none (no result: KCNQ2 pot)
COc1ccc(-n2cccc2/C=C/[N+](=O)[O-])cc1	KCNQ2 inh -6.46
CC(C)(C(=O)Nc1nccs1)c1ccccc1	none (no result: KCNQ2 pot)
CCN(CC)C(=O)C1CCN(S(=O)(=O)c2ccc3c(c2)CCCN3C(=O)C2CCC2)CC1	none (no result: KCNQ2 pot)
CS(=O)(=O)c1ccc(-c2nnc(NC(=O)c3ccco3)o2)cc1	none
CCN(CC)CCNCc1cc(Cl)c(OCC(=O)Nc2ccccc2)c(OC)c1	none
CCOC(=O)C1CCCN(C(=O)c2csc(-c3ccc4c(c3)CCO4)n2)C1 (centres undefined)	none
O=C(Nc1ccc2c(c1)N(S(=O)(=O)c1cccs1)CCC2)c1c(F)cccc1Cl	KCNQ2 inh -6.4
N#Cc1c(N2CCN(C(=O)c3ccccc3)CC2)nc(-c2ccccc2)c2c1CCCC2	none (no result: KCNQ2 pot)
CCOc1ccc2[nH]c(=O)c(C(c3nnnn3C3CCCCC3)N3CCN(CC)CC3)cc2c1 (centres undefined)	none
Cn1c2ccccc2c(=O)c2ccc(C#CC3(N)CCCCC3)cc21	KCNQ2 inh -7.3
COc1ccc([N+](=O)[O-])cc1NC(=O)CSCc1ccc(Br)cc1	KCNQ2 pot 5.5
CC(C)(c1ccccc1)c1ccc(OCCn2cnc3ccccc3c2=O)cc1	KCNQ2 inh -7.41
CCN1CCN(C(=O)CS(=O)Cc2nc(-c3cccc(C)c3)oc2C)CC1 (centres undefined)	none (no result: KCNQ2 pot)
CC(C)Cc1nc(N2CCN(C(=O)c3ccco3)CC2)c(C#N)c2c1CCC2	none (no result: KCNQ2 pot)
COc1ccc(OC)c(/C=C/c2ccc3cccc(O)c3n2)c1	none
O=C(Oc1ccc(Br)cc1C(=O)/C=C/c1ccccc1F)c1ccco1	KCNQ2 inh -7.2
CC[C@@]12C(=O)N(c3cccc(Br)c3)C(=O)N1[C@H](c1cccc(C)c1)[C@@H]1C(=O)N(Cc3ccccc3)C(=O)[C@@H]12	none (no result: KCNQ2 pot)
O=C(N/N=C/c1ccc(O)c(Br)c1)c1cc2c(ccc3ccccc32)o1	none (no result: KCNQ2 pot)
Cc1cccc(-c2nc(CS(=O)CC(=O)N3CCc4ccccc4C3)c(C)o2)c1 (centres undefined)	KCNQ2 inh -7.8
N#Cc1ccc(COC(=O)c2ccc(N3CCCC3)c([N+](=O)[O-])c2)cc1	KCNQ2 inh -6.8
COc1cccc(NC(=O)NCCc2ccc(Cl)cc2)c1	none (no result: KCNQ2 pot)
COc1cc2c(cc1OC)CN(c1ccc(-c3ccccc3OC)nn1)CC2	none (no result: KCNQ2 pot)
COc1ccccc1C(C(=O)NC1CCCC1)N(C(=O)c1csnn1)C1CC1 (centres undefined)	none
Cc1cc(NC(=O)CSCC(=O)OC(C)C(=O)N(C)Cc2ccccc2)no1 (centres undefined)	none
Cc1cccc(OCC(=O)Nc2ccccc2N2CCN(C(=O)C(C)C)CC2)c1C	KCNQ2 inh -5.85
Cc1cc(OCC(=O)N2CCc3ccccc3C2)c2c(-c3ccccc3)cc(=O)oc2c1	KCNQ2 inh -7.5
C/C(CCS(=O)(=O)c1ccccc1)=N/O	none
CCCOc1ccc(C(CC(=O)O)NC(=O)c2sc3ccccc3c2Cl)cc1 (centres undefined)	none
CC(=O)NNc1nc2ccccc2s1	none
COc1cccc(NC(=O)Nc2ccncc2)c1	none
Cc1ccc(NC(=O)c2c3c(nc4ccccc24)CCC3)cc1	none (no result: KCNQ2 pot)
CC(=O)CCSc1ncnc2sc(-c3ccccc3)cc12	none (no result: KCNQ2 pot)
COc1ccc(NC(=O)CN(C)C(=O)CSCc2c(C)noc2C)cc1	none
Cc1ccc(/C=C/C(=O)c2ccccc2O)cc1	none (no result: KCNQ2 pot)

High-throughput results (PubChem BioAssay)
